Test results from PubChem BioAssay (NCI).
The panel holds about 83,000 compounds, 20% with a hit somewhere; the sample as a whole holds those more often.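 Compound tested at a single concentration for 48 hours in 96-well plates; a percent growth value below 10 was scored as active.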 Values without a mark were called inactive. Activity calls are given as the source filed them.

These compounds were tested on HCC-2998 colon (assay: NCI-60 one-dose screen, 48 h (100 = growth as untreated, 0 = no growth, -100 = all killed)). Conditions: 10 µM unless noted.

Compound	growth
O=S(=O)(NCCNc1cc(-c2c(-c3cccc(O)c3)nc3sccn23)ccn1)c1ccc(Cl)cc1	102%
CN(C)CCOC(=O)Nc1ccc(Cl)cc1	102%
CCCCCCCCN(CCCCCCCC)C(=N)c1ccnc2ccccc12	-84.1% (active)
COc1cc(-c2ncn(/C=C\c3nnco3)n2)cc(C(F)(F)F)c1	7.01% (active)

What follows are compounds tested on KM12 colon in the same assay as above. Conditions: 10 µM unless noted.

Compound	growth
O=C(CC12CC3CC(CC(C3)C1)C2)NCCOCCOCCNC(=O)c1cc2c(o1)C(=O)c1ccccc1C2=O	-23.9% (active)
CCN(CC)CCCNC(=O)c1ccc(N)cc1	107%
CCCCCCCCc1cc[n+](CC(=O)c2ccc(Br)cc2)cc1	-56.8% (active)
CC/C=C/[C@@H]1C=C[C@@H]2CCC[C@H]2[C@@H]1CC[C@H](O)[C@H](C)N	-85.1% (active)
N#Cc1c(NC(=O)c2ccc(Br)cc2)sc2c1CCCC2	25.3%
O=[N+]([O-])c1ccc2[nH]cc(-c3c4ccsc4cc4[nH]c5ccc([N+](=O)[O-])cc5c34)c2c1	3.79% (active)
Cc1nc(Nc2ccc(N)cc2)c2ccccc2n1	98.3%
CCCCN(Cc1ccc(C(=O)NO)cc1)C(=O)Nc1ccc(OCCCCCCCCCn2cc(CCCCC(=O)N[C@H](C(=O)N3C[C@H](O)C[C@H]3C(=O)NCc3ccc(-c4scnc4C)cc3)C(C)(C)C)nn2)cc1	22.1%
COc1ccc(OC)c(/C=C2\COc3ccc(O)cc3C2=O)c1	60.2%
CCOC(=O)C1=C(C)NC(SCc2nnc(-c3ccc(Cl)cc3)o2)=NC1c1ccc(Cl)cc1Cl (stereo unspecified)	63.4%
O[C@H]1CO[C@H]2[C@@H]1OC[C@@H]2Oc1ccc(Nc2ccnc(Nc3ccc(O[C@H]4CO[C@H]5[C@@H]4OC[C@@H]5O)c(Cl)c3)n2)cc1Cl	6.62% (active)
COc1ccc(-n2nnc(C(=O)NCCc3c[nH]c4ccc(F)cc34)c2C)cc1	103%
CC(=O)Nc1ccc2c(c1)Cc1c(F)cccc1-2	91.5%
O=C1c2cccc3c(-c4ccc(-c5nc6c7ccccc7c7ccccc7c6[nH]5)cc4)ccc(c23)C(=O)N1CCN1CCNCC1	21.6%
C=C(C=O)C1CCC2(C(=O)O)CCC3(C)C(CCC4C5(C)CCC(O)C(C)(C)C5CCC43C)C12 (stereo unspecified)	-87.8% (active)
NC(=O)CC1(O)C=C(Br)C(=O)C(Br)=C1	109%

Compound	growth
Cc1ccc(-n2nnc(C3=NCCc4c3[nH]c3ccc(Cl)cc43)c2C)cc1	57.3%
CCN(CC)CC(O)CNc1c2ccc(Cl)cc2nc2ccc(OC)cc12 (stereo unspecified)	-30.9% (active)
C=C1C(=O)O[C@H]2[C@H]1CC/C(C(=O)NCCCCCCCCNC(=O)/C1=C/CC[C@@]3(C)O[C@H]3[C@H]3OC(=O)C(=C)[C@@H]3CC1)=C\CC[C@@]1(C)O[C@@H]21	93.1%
NS(=O)(=O)c1cn(-c2ncnc3nc[nH]c23)ccc1=O	92.9%
O[C@H]1CO[C@H]2[C@@H]1OC[C@@H]2Oc1ccc(Nc2nc(Nc3ccc(F)c(Cl)c3)ncc2F)cc1Cl	108%
N#Cc1c(NC(=O)c2cccc(C(F)(F)F)c2)sc2c1CCC(=O)C2	-21.3% (active)
Cc1cc(-c2ccccc2)cc(SC#N)[n+]1[O-]	37.7%
CSc1nc(N)c(CNC(C)c2ccccc2)c(=O)n1C (stereo unspecified)	106%
Nc1c(-c2nc3ccc(Br)cc3c(=O)[nH]2)nnn1-c1ccccc1	61.6%
CN1CCN(c2ccc3nc(/N=C/c4ccc5sc(-c6ccc([N+](=O)[O-])cc6)nc5c4)sc3c2)CC1	105%
C/C(Cc1ccc(Cl)cc1)=C(/c1ccc(Cl)cc1)c1ccc(OCCN(C)C)cc1	27.9%
Cc1ccc(NC(=O)C(Cl)Cl)cc1	104%
Cc1cnc(Nc2ccc(N3CCN(C)CC3)cc2)nc1Nc1ccc(Cl)c(NS(=O)(=O)C(C)(C)C)c1	8.8% (active)
CCn1c(Sc2nnc(NC(=O)CSC(=S)N3CCCCC3)s2)nc2c1c(=O)n(C)c(=O)n2C	64.2%
CNC(=O)c1cc(Oc2ccc3nc(Nc4cc(Cl)cc(Cl)c4)ccc3c2)ccn1	30.2%
C[C@@H]1CC[C@@H]2[C@@H]1[C@H](OC(=O)/C=C/c1ccccc1)[C@]1(C3CCCCC3)C[C@@H](NC(=O)CO)[C@@]2(C)O1	103%
